Assay results as given in the supplement of paper PMC12350171.
Structures can show the parent of a compound that is named as a salt.

Tested on: Shigella flexneri
Experiment: growth AUC normalised to DMSO control (fraction of control); higher = less growth inhibition, active = hit call of the paper
Conditions: 20 µM;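 active = AUC significantly below DMSO controls by Student t-fit with adjusted P under 0.01; inactive = not significantly reduced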
Procedure, shortened: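 After two anaerobic passages, pathogens were added at a starting OD578 of 0.01 to pre-reduced mGAM plates holding compound at 20 μM with 1% DMSO; hemin and NAD were supplemented for Haemophilus parainfluenzae. Sealed with breathable membranes, plates were read at OD578 hourly for 24 h, in three biological replicates. The trapezoidal rule, applied up to the exponential-to-stationary transition, gave the growth-curve AUC, which was normalised to DMSO controls on the same plate.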

Row | Structure (SMILES) | growth AUC normalised to DMSO control
1 | CN(C)[C@@H]1C(=O)C(C(N)=O)=C(O)[C@@]2(O)C(=O)C3=C(O)c4c(O)cccc4[C@@](C)(O)[C@H]3C[C@@H]12 [Tetracycline hydrochloride] | 0.0389 (active)
2 | CC(Cc1ccc(O)cc1)NCC(O)c1cc(O)cc(O)c1 (centres undefined) [Fenoterol hydrobromide] | 0.962 (inactive)
3 | Clc1ccc(C(OCCN2CCCCC2)c2ccccc2)cc1 (centres undefined) [Cloperastine hydrochloride] | 1.03 (inactive)
4 | CC(O)(CS(=O)(=O)c1ccc(F)cc1)C(=O)Nc1ccc(C#N)c(C(F)(F)F)c1 (centres undefined) [Bicalutamide] | 1.08 (inactive)
5 | CCN(C(C)=O)c1cccc(-c2ccnc3c(C#N)cnn23)c1 [Zaleplon] | 0.954 (inactive)
6 | NCCCNCCSP(=O)(O)O [Amifostine] | 0.99 (inactive)
7 | C[C@]12COC(=O)C[C@@H]1CC[C@@H]1[C@@H]2CC[C@@]2(C)[C@H]1CC[C@]2(C)O [Oxandrolone] | 1 (inactive)
8 | Oc1cc(Cl)ccc1Oc1ccc(Cl)cc1Cl [Triclosan] | 0.0073 (active)
9 | C=CCN1CC[C@]23c4c5ccc(O)c4O[C@H]2C(=O)CC[C@@]3(O)[C@H]1C5 [Naloxone hydrochloride] | 1.03 (inactive)
10 | CC(=O)OCC(=O)[C@H]1CC[C@H]2[C@@H]3CC[C@H]4C[C@H](O)CC[C@]4(C)[C@H]3C(=O)C[C@]12C [Alfadolone acetate] | 0.99 (inactive)
11 | S=C(NC1CCCCC1)N1CCC(c2cnc[nH]2)CC1 [Thioperamide maleate] | 0.957 (inactive)
12 | CN1CCN(C(=O)OC2c3nccnc3C(=O)N2c2ccc(Cl)cn2)CC1 (centres undefined) [Zopiclone] | 1 (inactive)
13 | CN1C(=O)CCS(=O)(=O)C1c1ccc(Cl)cc1 (centres undefined) [Chlormezanone] | 0.992 (inactive)
14 | CN(C)[C@@H]1C(=O)C(C(N)=O)=C(O)[C@@]2(O)C(=O)C3=C(O)c4c(O)cccc4[C@@](C)(O)[C@H]3[C@H](O)[C@@H]12 [Oxytetracycline dihydrate] | 0.015 (active)
15 | N[C@@H]1C[C@H]1c1ccccc1 [Tranylcypromine hydrochloride] | 1 (inactive)
16 | NC(=O)C[S+]([O-])C(c1ccccc1)c1ccccc1 (centres undefined) [Modafinil] | 0.982 (inactive)
17 | COc1ccc(C(=O)N2CCCC2=O)cc1 [Aniracetam] | 0.998 (inactive)
18 | C[C@]12CCC(=O)C(O)=C1CC[C@@H]1[C@@H]2CC[C@]2(C)C(=O)CC[C@@H]12 [Formestane] | 1 (inactive)
19 | CCC(=O)O[C@H]1CC[C@H]2[C@@H]3CCC4=CC(=O)CC[C@]4(C)[C@H]3CC[C@]12C [Testosterone propionate] | 1.03 (inactive)
20 | CCNCC(O)c1cccc(O)c1 (centres undefined) [Etilefrine hydrochloride] | 0.987 (inactive)

Row | Structure (SMILES) | growth AUC normalised to DMSO control
21 | CC(=O)OC1CN2CCC1CC2 (centres undefined) [Aceclidine hydrochloride] | 1.01 (inactive)
22 | CN1[C@@H]2CC[C@H]1C[C@@H](OC1c3ccccc3CCc3ccccc31)C2 [Deptropine citrate] | 0.971 (inactive)
23 | NC(=O)CN1CCCC1=O [Piracetam] | 0.957 (inactive)
24 | CC(=O)[C@H]1CC[C@H]2[C@@H]3CC[C@H]4C[C@H](O)CC[C@]4(C)[C@H]3C(=O)C[C@]12C [Alfaxalone] | 0.973 (inactive)
25 | CCC1(c2ccc(N)cc2)CCC(=O)NC1=O (centres undefined) [Glutethimide, para-amino] | 1 (inactive)
26 | COc1ccc(Cc2nccc3cc(OC)c(OC)cc23)cc1OC [Papaverine hydrochloride] | 0.971 (inactive)
27 | C[C@]12Cc3c[nH]nc3C[C@@H]1CC[C@@H]1[C@@H]2CC[C@@]2(C)[C@H]1CC[C@]2(C)O [Stanozolol] | 0.987 (inactive)
28 | O=c1[nH]c2ccccc2n1C1CCN(CCCC(c2ccc(F)cc2)c2ccc(F)cc2)CC1 [Pimozide] | 1 (inactive)
29 | CN1CCC2(C)c3cc(O)ccc3N(C)C12 (single isomer, unassigned; (-)) [(-) Eseroline fumarate salt] | 1.01 (inactive)
30 | CC[C@@H](CO)NC(=O)[C@@H]1C=C2c3cccc4[nH]cc(c34)C[C@H]2N(C)C1 [Methylergometrine maleate] | 0.966 (inactive)
31 | COc1ccc2c(c1)[C@]13CCCC[C@@H]1[C@H](C2)N(C)CC3 [Dextromethorphan hydrobromide monohydrate] | 0.988 (inactive)
32 | O=P1(N(CCCl)CCCl)NCCCO1 (centres undefined) [Cyclophosphamide] | 1.01 (inactive)
33 | CN1C[C@H](CNC(=O)OCc2ccccc2)C[C@@H]2c3cccc4c3c(cn4C)C[C@H]21 [Metergoline] | 0.973 (inactive)
34 | O=[N+]([O-])O[C@H]1CO[C@H]2[C@@H]1OC[C@H]2O[N+](=O)[O-] [Isosorbide dinitrate] | 1.02 (inactive)
35 | CCC(=O)O[C@@](Cc1ccccc1)(c1ccccc1)[C@@H](C)CN(C)C [Levopropoxyphene napsylate] | 1.04 (inactive)
36 | CCCC[N+]1(C)[C@@H]2C[C@@H](OC(=O)[C@H](CO)c3ccccc3)C[C@H]1[C@@H]1O[C@@H]12 (some centres undefined) [N-Butylscopolammonium bromide] | 0.993 (inactive)
37 | C[C@]12CC[C@H](O)C[C@H]1CC[C@@H]1[C@@H]2C[C@@H](O)[C@]2(C)[C@@H](C3=CC(=O)OC3)CC[C@]12O [Digoxigenin] | 0.999 (inactive)
38 | OC(c1ccccc1)(c1ccccc1)C1CCNCC1 [Azacyclonol] | 0.988 (inactive)
39 | CN1[C@@H]2C[C@@H](OC(=O)[C@H](CO)c3ccccc3)C[C@H]1[C@@H]1O[C@@H]12 [Scopolamine hydrochloride] | 1.06 (inactive)
